# Source: the supplement of paper PMC6992640
# ± gives the standard deviation of the averaged measurements.
# Legend:
# Test in all cases: cell viability (% of vehicle); higher = less cytotoxic
# Conditions in all cases: 10 µM; 72 h
# HCI01 = tested on: HCI01 (cells of a triple-negative basal-like breast cancer xenograft)
# HCI03 = tested on: HCI03 (cells of an ER-positive luminal breast cancer xenograft)
# HCI09 = tested on: HCI09 (cells of a triple-negative luminal androgen receptor type breast cancer xenograft)
# HCI11 = tested on: HCI11 (cells of an ER-positive luminal breast cancer xenograft)
# HCI13 = tested on: HCI13 (cells of an ER-positive luminal breast cancer xenograft)
# HCI16 = tested on: HCI16 (cells of a triple-negative basal-like breast cancer xenograft)
# UCD52 = tested on: UCD52 (cells of a triple-negative basal-like breast cancer xenograft)
# WHIM2 = tested on: WHIM2 (cells of a triple-negative basal-like breast cancer xenograft)
# WHIM30 = tested on: WHIM30 (cells of a triple-negative basal-like breast cancer xenograft)
# 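Further: PDX cells carrying CMV promoter-driven luciferase, viability read as total photon flux per second by IVIS imaging following D-luciferin, vehicle control 0.1% DMSO.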
SMILES,cell viability (HCI01),cell viability (HCI03),cell viability (HCI09),cell viability (HCI11),cell viability (HCI13),cell viability (HCI16),cell viability (UCD52),cell viability (WHIM2),cell viability (WHIM30)
CN(CCOc1ccc(CC2SC(=O)NC2=O)cc1)c1ccccn1.O=C(O)C=CC(=O)O (stereo unspecified) [Rosiglitazone maleate],132 ± 20,115,94 ± 16,90.1,107.5 ± 0.5,99.6,105 ± 7.2,156 ± 25,136 ± 25
COCCCOc1ccnc(C[S+]([O-])c2nc3ccccc3[nH]2)c1C (stereo unspecified) [Rabeprazole],156 ± 40,159,116 ± 3.5,123,152 ± 1.6,161,128 ± 27,131 ± 15,138 ± 8.2
O=C([O-])CCCc1ccccc1.[Na+] [Sodium Phenylbutyrate],122 ± 6.5,135,101 ± 19,117,124 ± 8.9,127,103 ± 16,103.7 ± 0.73,162 ± 27
Nc1ccn(CC(CO)OCP(=O)(O)O)c(=O)n1.O.O (stereo unspecified) [Cidofovir dihydrate],120 ± 9.9,136,109 ± 42,94.7,152 ± 12,96.8,88 ± 0.94,97 ± 24,81 ± 1.9
O=c1ccc2ccc(OCCCCN3CCN(c4cccc5sccc45)CC3)cc2[nH]1 [Brexpiprazole],136 ± 21,106,85.7 ± 10,102,123 ± 5.6,162,78.3 ± 6.2,115 ± 9.1,112 ± 8.2
CCN(CC)CCNC(=O)c1cc(Cl)c(N)cc1OC [Metoclopramide],112 ± 6.5,107,90.8 ± 17,94.6,121 ± 10,72.6,98.01 ± 0.093,88.4 ± 2.2,113 ± 27
COc1cc(C=CC(=O)CC(=O)C=Cc2ccc(O)c(OC)c2)ccc1O [Curcumin],94.5 ± 54,135,69.3 ± 40,51,98.4 ± 44,110,127 ± 22,145 ± 53,197 ± 9.6
S=c1nc[nH]c2nc[nH]c12 [Mercaptopurine (6-MP)],108 ± 4.9,104,116 ± 6,81.6,92.3 ± 12,74.9,91.6 ± 4.2,99.3 ± 24,118 ± 32
CCCC(=O)[O-].[Na+] [Sodium butyrate],99.3 ± 20,85.5,89.8 ± 3.3,92.5,47.1 ± 5.4,91.9,73.7 ± 6.9,83.5 ± 18,119 ± 11
O=C(CCCN1CCC(O)(c2ccc(Cl)cc2)CC1)c1ccc(F)cc1 [Haloperidol],63.3 ± 37,102,86.1 ± 10,90,89.6 ± 9.9,117,61.6 ± 2.5,90.8 ± 36,121 ± 8.7
CN(C)C(=O)c1cc2cnc(Nc3ccc(N4CCNCC4)cn3)nc2n1C1CCCC1,109 ± 4.3,135,114 ± 30,138,126 ± 13,91.7,148 ± 8.1,108 ± 13,130 ± 9.5
COc1c(C)c2c(c(O)c1CC=C(C)CCC(=O)OCCN1CCOCC1)C(=O)OC2 [Mycophenolate Mofetil],141 ± 31,106,86.9 ± 23,103,81.8 ± 11,86.2,91.4 ± 22,112 ± 7.2,130 ± 30
CC1(C)SC2C(NC(=O)C(NC(=O)N3CCN(S(C)(=O)=O)C3=O)c3ccccc3)C(=O)N2C1C(=O)O.[Na] (stereo unspecified) [Mezlocillin Sodium],143 ± 62,142,104 ± 10,102,89.7 ± 3.6,123,105 ± 1.2,107 ± 20,103 ± 9.4
CC(NC(=O)Cc1cc(F)cc(F)c1)C(=O)NC(C(=O)OC(C)(C)C)c1ccccc1 (stereo unspecified),111 ± 14,115,64.1 ± 6.3,104,116 ± 9.7,130,60.1 ± 2.1,74.18 ± 0.26,123 ± 25
CCCCN1CCCCC1C(=O)Nc1c(C)cccc1C.Cl (stereo unspecified) [Bupivacaine HCl],145 ± 30,128,104 ± 14,120,106 ± 2.1,169,89 ± 16,111 ± 7.6,117 ± 12
NC(=O)N1c2ccccc2CC(=O)c2ccccc21 [Oxcarbazepine],91.5 ± 16,133,107 ± 16,98.9,104 ± 15,124,99.59 ± 0.42,91.2 ± 2.1,159 ± 3.8
O=c1cc[nH]c(=S)[nH]1 [2-Thiouracil],107 ± 6.1,139,94.4 ± 19,103,82.4 ± 8.2,112,91.8 ± 2.9,117 ± 34,178 ± 5.9
Cc1ncc([N+](=O)[O-])n1CC(C)O (stereo unspecified) [Secnidazole],57.6 ± 32,133,82.6 ± 1.1,89.3,103 ± 11,114,79.3 ± 1.8,92.4 ± 20,149 ± 20
CC12C=CC(=O)NC1CCC1C2CCC2(C)C(C(=O)Nc3cc(C(F)(F)F)ccc3C(F)(F)F)CCC12 (stereo unspecified) [Dutasteride],129 ± 13,107,114 ± 15,92.4,123 ± 1.7,111,100 ± 4.5,90.3 ± 22,142 ± 12
